Compound activity deposited in PubChem by The Scripps Research Institute Molecular Screening Center.
HTR5A ag: HTR5A agonists in luminescence cell assay, primary screen, counter-screen for OPRM1-OPRD1 heterodimer agonist project, full-deck HTS; 5-hydroxytryptamine receptor 5A (Homo sapiens), P47898; cell-based; activation, % at 9.3 µM; 340,000 compounds, 0.61% hits; in the data active = activation mostly above about 9.5%, no sharp cut-off; inactive = mostly below about 7.6%;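 note: 0% = cells with vehicle only and 100% = reference agonist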
Target sequence (P47898 whole entry, looked up): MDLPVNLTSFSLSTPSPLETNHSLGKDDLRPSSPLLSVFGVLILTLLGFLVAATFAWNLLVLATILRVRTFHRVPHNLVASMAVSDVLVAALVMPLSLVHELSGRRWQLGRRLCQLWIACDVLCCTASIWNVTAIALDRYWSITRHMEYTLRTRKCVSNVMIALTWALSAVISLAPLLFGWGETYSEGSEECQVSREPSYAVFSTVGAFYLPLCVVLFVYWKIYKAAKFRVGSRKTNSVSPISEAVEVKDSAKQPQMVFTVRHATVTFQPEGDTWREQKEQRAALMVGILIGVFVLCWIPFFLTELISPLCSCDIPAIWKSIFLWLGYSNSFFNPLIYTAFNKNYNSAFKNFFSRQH
OPRM1-OPRD1 inv: inverse agonists of MOR-DOR heterodimerization, primary screen, cell-based, luminescence; Mu-type opioid receptor (Homo sapiens) + Delta-type opioid receptor (Homo sapiens), …; inhibition, % at 9.3 µM; cell-based MOR-DOR heterodimer luminescence, inverse agonism; AID 504357, 2011; 340,000 compounds, 0.21% hits; in the data active = inhibition above about 22%, passing the limit was not always enough;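 note: 0% = cells with DMSO and 100% = wells without cells with DMSO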
HGIII-sPLA2 inh: human group III sPLA2 inhibitors, primary screen, biochemical, QFRET, BODIPY PC-A2 liposome substrate | 370,000 compounds, 0.56% hits | inhibition, % at 12.2 µM | QFRET BODIPY PC-A2 liposome hydrolysis, fluorescence | Group 3 secretory phospholipase A2 (Homo sapiens), Q9NZ20;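 active = inhibition above mean plus 3 SD of compounds lying within the high and low control bounds, cut at about 19% in these data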;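 note: 0% = median of test compound wells and 100% = no enzyme DMSO wells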
OPRM1-OPRD1 ag: agonists of OPRM1-OPRD1 heterodimerization, primary screen, cell-based, luminescence; activation, % at 9.3 µM; Mu-type opioid receptor (Homo sapiens) + Delta-type opioid receptor (Homo sapiens), …; cells; 340,000 compounds, 0.3% hits; in the data active = activation above about 18%;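 note: 0% = vehicle-treated cells and 100% = reference agonist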
m5-HT2A agonist: mouse Htr2a agonists via beta-arrestin recruitment, primary screen, cell-based, luminescence. CHO-K1 mHTR2A beta-arrestin complementation; percent of 30 µM serotonin response. AID 624169, 2012. activation, % at 7.6 µM. 360,000 compounds, 0.66% hits;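 active = activation above a run cutoff, the mean activation of all tested compounds plus 3 SD, cut at about 14% in these data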;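 note: 0% = plate median of compound wells and 100% = 30 µM serotonin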
HTR5A inv ctr: HTR5A inverse agonists in luminescence cell assay, primary screen, counter-screen for OPRM1-OPRD1 heterodimer inverse agonist project, full-deck HTS. 5-hydroxytryptamine receptor 5A (Homo sapiens), P47898. 340,000 compounds, 0.083% hits. inhibition, % at 9.3 µM. HTR5A cell line, inverse agonism. AID 504634, 2011; in the data active = inhibition mostly above about 23%, no sharp cut-off; inactive = mostly below about 18%;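 note: 0% = cells with DMSO and 100% = no-cell wells with DMSO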
MOR ag counter: OPRM1 agonists via beta-arrestin recruitment, confirmation, counter-screen for mouse HTR2A agonist project, cell-based, luminescence, single concentration; activation, % at 9.3 µM; shares compounds with m5-HT2A agonist; 2,300 compounds, 5.3% hits; U2OS OPRM1 beta-arrestin PathHunter; DMSO 0%, DAMGO 9.3 µM 100%;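 active = mean activation above the mean of DMSO-only wells plus 3 SD, cut at about 0.5% in these data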
m5-HT2A ag conf: mouse HTR2A agonists, beta-arrestin recruitment, confirmation, cell-based, luminescence, CHO-K1 PathHunter, triplicate; 2,300 compounds, 19% hits; DMSO 0%, 30 µM serotonin 100%; AID 624381, 2012; shares compounds with m5-HT2A agonist; activation, % at 7.6 µM;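 active = mean activation across triplicates above the hit threshold derived in the original primary screen, cut at about 15% in these data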
Numbers without * were called inactive; / = no result shown. Most compounds without a hit are left out; they make up all but 2.2% or so of the library.

SMILES | HTR5A ag | OPRM1-OPRD1 inv | HGIII-sPLA2 inh | OPRM1-OPRD1 ag | m5-HT2A agonist | HTR5A inv ctr | MOR ag counter | m5-HT2A ag conf
O=C(COC(=O)/C=C/c1cccc(C(F)(F)F)c1)NC(=O)NC1CCCC1 | 1.6 | -20.1 | 4.5 | 3.0 | 16.3* | -4.2 | -0.1 | -2.7
O=C(CN(C(=O)c1csnn1)c1ccc2c(c1)OCCO2)NCc1ccccc1 | 1.3 | -15.4 | -3.4 | 2.2 | 15.0* | -30.2 | -0.6 | -4.3
O=C(CSc1ccccc1)NCc1ccco1 | -2.7 | 4.7 | 2.6 | -0.8 | 15.3* | 1.1 | -0.5 | 3.3
Cc1ccsc1C(=O)N1CCCC(C)(C(=O)O)C1 (stereo not given) | / | / | -6.1 | / | 14.5* | / | -0.5 | -1.8
CN(C)c1nc(N(C)C)n(Cc2c(Cl)cccc2Cl)n1 | 3.7 | 16.0 | 0.4 | -2.8 | 24.9* | -10.5 | -0.7 | -3.1
COc1ccc(S(=O)(=O)NCc2csc(-c3cccnc3)n2)cc1 | -2.1 | 8.5 | 10.1 | -1.4 | 17.4* | -24.5 | -0.6 | -4.4
CNc1nc(N)c([N+](=O)[O-])c(Nc2cccc(Br)c2)n1 | / | / | 3.0 | / | / | / | / | /
COC(=O)[C@]1(C)N[C@H](CN(C)C(=O)Nc2ccc(Cl)cc2)[C@@H]2C(=O)N(Cc3ccccc3)C(=O)[C@@H]21 | -3.3 | 17.6 | -5.5 | -3.8 | 17.5* | 11.4 | -0.7 | 1.6
Nc1ncnc2c1ncn2[C@@H]1O[C@H](CO)[C@@H](O)[C@H]1O | -0.2 | 4.8 | 7.6 | -0.9 | 28.2* | 0.8 | -0.6 | -2.0
COc1cc(C(=O)Nc2ccc3c(c2)Cc2cc(NC(=O)c4cc(OC)c(OC)c(OC)c4)ccc2-3)cc(OC)c1OC | -2.2 | 11.1 | 8.3 | -2.1 | 6.8 | -5.0 | / | /
CCOC(=O)c1c(NC(=O)CCl)sc(CN(C)C)c1-c1ccccc1 | -0.8 | -4.4 | 0.5 | 0.9 | 5.6 | 7.7 | / | /
CC1CC(C)CN(c2ncc3c(n2)CC(c2ccccc2Cl)CC3=O)C1 (stereo not given) | 2.5 | 13.1 | 8.4 | -2.3 | 2.8 | -33.2 | / | /
Cc1ccc(S(=O)(=O)N2CCOCC2)cc1NC(=O)CNCc1cccnc1 | 2.4 | 1.3 | -4.2 | -0.2 | 28.0* | -6.9 | -0.7 | 75.1*
CCc1nnc(N2CCN(c3ncnc4c3oc3ccccc34)CC2)s1 | 4.2 | 18.6 | 3.4 | -3.1 | 4.0 | -11.2 | / | /
CC[C@H](CCC(=O)N(c1ccccc1)c1ccccc1)C1CC1 | / | / | 1.2 | / | / | / | / | /
CCS(=O)(=O)C1=NN2C(=N)/C(=C\c3ccc(SCc4ccco4)o3)C(=O)N=C2S1 | 12.6* | -67.3 | -18.2 | 9.4 | 17.6* | 0.9 | 2.2* | 13.2
CC(C)NC(=S)N/N=C1\CCCCc2ccccc21 | 1.7 | -14.1 | 6.7 | 2.0 | -5.0 | 1.1 | / | /
O=C(NNC(=O)c1ccccc1[N+](=O)[O-])c1cccs1 | 2.8 | 15.2 | 0.1 | -3.3 | 0.5 | -7.6 | / | /
Cc1ccc(C(=O)N2CCN(Cc3ccc4c(c3)OCO4)CC2)o1 | 0.4 | 2.1 | -1.0 | -0.3 | 20.3* | 5.5 | -0.5 | 11.9
COC(=O)N1CCCCC1c1cc(C(=O)Nc2cccc3c2CCCC3)no1 (stereo not given) | / | / | 3.5 | / | 16.6* | / | -0.4 | -3.4
CCOC(=O)C1(C)CCCCN1C(=O)c1ccccc1OC (stereo not given) | / | / | -1.2 | / | -2.0 | / | / | /
